# PubChem BioAssay
# “And” between values parts separate entries of the source, which are not always exact repeats. Identical values can stand only once. Unmarked numbers belong to inactive results. The source made the active and inactive calls. The rule behind the calls is not given here.
# Key:
# [1] = system: Aerobactin synthetase IucA (Klebsiella pneumoniae hvKP1); assay: IucA enzyme inhibition, primary screen, biochemical, Spectrum library (AID 1346200); conditions: malachite green pyrophosphate, A620, at 8 µM, hits give low values;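 note: 100% = wells without compound and 0% = wells lacking enzyme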
# [2] = system: Aerobactin synthetase IucA (Klebsiella pneumoniae, hypervirulent); assay: biochemical IucA inhibition screen of LOPAC library by absorbance (AID 1346212); conditions: IucA enzyme assay, absorbance (OD) readout; hits give low values;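 tested at 8 µM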;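 note: 100% = no compound wells and 0% = no enzyme wells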
SMILES,activity remaining [1],remaining activity [2]
Clc1ccc2c(c1)C(N1CCNCC1)=Nc1ccccc1O2,109%,126%
CC(C)NCC(O)c1cc(O)cc(O)c1 (stereo not given),126%,118%
CC(=O)Oc1ccccc1C(=O)O,109%,118%
Cc1ccc(C(=O)Nc2ccc(S(=O)(=O)O)c3cc(S(=O)(=O)O)cc(S(=O)(=O)O)c23)cc1NC(=O)c1cccc(NC(=O)Nc2cccc(C(=O)Nc3cc(C(=O)Nc4ccc(S(=O)(=O)O)c5cc(S(=O)(=O)O)cc(S(=O)(=O)O)c45)ccc3C)c2)c1,69% (active),34.4% (active)
CCN(CC)C(=S)SSC(=S)N(CC)CC,90.4%,89.3%
CC1COc2c(N3CCN(C)CC3)c(F)cc3c(=O)c(C(=O)O)cn1c23 (stereo not given),92.3%,118%
NS(=O)(=O)c1cc2c(cc1Cl)NC(C1CC3C=CC1C3)NS2(=O)=O (stereo not given),122%,95.7%
CCOC(=O)C(C)(C)Oc1ccc(Cl)cc1,110%,122%
CCN(CC)CCOCCOC(=O)C1(c2ccccc2)CCCC1,93.9%,113%
CN[C@H](CC(=O)O)C(=O)O,118%,118%
CC/C(=C(\c1ccccc1)c1ccc(OCCN(C)C)cc1)c1ccccc1,118%,107%
CN=C(NC#N)NCCSCc1nc[nH]c1C,98.9%,116%
CCN(CC)CCNC(=O)c1cc(Cl)c(N)cc1OC,88.1%,101%
Clc1cccc(Cl)c1NC1=NCCN1,119%,122%
CC1=C(CC(=O)O)c2cc(F)ccc2/C1=C\c1ccc(S(C)=O)cc1 (stereo not given),90%,119%
Cc1ccc(N(CC2=NCCN2)c2cccc(O)c2)cc1,117%,92.9%
CN(C)CCN(Cc1cccs1)c1ccccn1,120%,93%
CN(C)CCC(c1ccccc1)c1ccccn1 (stereo not given),109%,89.8%
CC(CCc1ccccc1)NCC(O)c1ccc(O)c(C(N)=O)c1 (stereo not given),121%,112%
NC(=O)NO,121%,117%
CCn1nc(C(=O)O)c(=O)c2cc3c(cc21)OCO3,112%,111%
CCCCOc1cc(CC2CNC(=O)N2)ccc1OC (stereo not given),115%,110%
NCCCCN=C(N)N,123%,111%
CCCN(CCC)CCc1cccc2c1CC(=O)N2,98.7%,80.8%

SMILES,activity remaining [1],remaining activity [2]
Cc1ccc(/C(=C\CN2CCCC2)c2ccccn2)cc1,103%,121%
C#CCN(C)Cc1ccccc1,122%,80.8%
N=c1nc(N2CCCCC2)cc(N)n1O,110%,118%
CCN(CC)CCNC(=O)c1ccc(N)cc1,95.4%,96.2%
Oc1ccc(O)cc1,121%,105%
COc1ccc2c(c1)c(CC(=O)O)c(C)n2C(=O)c1ccc(Cl)cc1,103%,92%
NC(=NCc1ccccc1)NC(=O)c1nc(Cl)c(N)nc1N,78.3%,94.8%
COc1cc2nc(N3CCN(C(=O)C4CCCO4)CC3)nc(N)c2cc1OC (stereo not given),119%,102%
O=C(O)c1cc(=O)c2ccccc2[nH]1,113%,109%
CCCN1C[C@H](CSC)C[C@@H]2c3cccc4[nH]cc(c34)C[C@H]21,120%,95.5%
CCc1cccc2c3c([nH]c12)C(CC)(CC(=O)O)OCC3 (stereo not given),116%,116%
Cc1cc(C(C)(C)C)cc(C)c1CC1=NCCN1,126%,115%
CCN(Cc1ccncc1)C(=O)C(CO)c1ccccc1 (stereo not given),98.9%,98.9%
CN(C)CCCN1c2ccccc2CCc2ccc(Cl)cc21,111%,117%
NC(CO)C(=O)NNCc1ccc(O)c(O)c1O (stereo not given),109%,111%
NCCSSCCN,116%,117%
CCCNCC(O)COc1ccccc1C(=O)CCc1ccccc1 (stereo not given),104%,112%
CNC[C@H](O)c1cccc(O)c1,103%,112%
Fc1ccc(C(c2ccc(F)cc2)N2CCN(C/C=C/c3ccccc3)CC2)cc1,117%,103%
CC12CC3CC(C)(C1)CC(N)(C3)C2,108%,92.7%
CNC(=O)Oc1ccc2c(c1)[C@]1(C)CCN(C)[C@@H]1N2C,116%,110%
O=C(/C=C/c1ccc(O)c(O)c1)OCCc1ccccc1,78.8%,105%
Fc1ccc([C@@H]2CCNC[C@H]2COc2ccc3c(c2)OCO3)cc1,108%,121%
COC(=O)C1=C(C)NC(C)=C(C(=O)OCCN(C)Cc2ccccc2)C1c1cccc([N+](=O)[O-])c1 (stereo not given),107%,109%

SMILES,activity remaining [1],remaining activity [2]
CC(=O)N[C@@H](CS)C(=O)O,110%,108%
CS(=O)(=O)Nc1ccc([N+](=O)[O-])cc1Oc1ccccc1,113%,117%
O=C(O)CCCCCCCC(=O)O,120%,93.4%
CCCCC[C@H](CC(=O)NO)C(=O)N[C@H](C(=O)N1CCC[C@H]1CO)C(C)C,109%,111%
Cn1c(=O)c2[nH]cnc2n(C)c1=O,120%,111% and 102%
O=C1N=C(O)CN1/N=C/c1ccc(-c2ccc([N+](=O)[O-])cc2)o1,118%,100%
CCCCc1oc2ccccc2c1C(=O)c1cc(I)c(OCCN(CC)CC)c(I)c1,123%,101%
Cc1cn([C@H]2C[C@H](N=[N+]=[N-])[C@@H](CO)O2)c(=O)[nH]c1=O,114%,117%
NC(=O)c1cnccn1,102%,80.6%
O=[N+]([O-])c1cccc2cn[nH]c12,102%,114%
O=C(CCc1ccc(O)cc1)c1c(O)cc(O)cc1O,105%,79.2%
CC(C)(C)NCC(O)c1cc(O)cc(O)c1 (stereo not given),109%,109%
Cn1cnc([N+](=O)[O-])c1Sc1ncnc2nc[nH]c12,113%,121%
CC(=O)OCC1=C(C(=O)O)N2C(=O)[C@@H](NC(=O)CSc3ccncc3)[C@H]2SC1,109%,113%
O=C1NC(=O)C(c2ccccc2)(c2ccccc2)N1,122%,124% and 101%
CCOC(=O)C1=C[C@]2(CC)CCCN3CCc4c(n1c1ccccc41)[C@@H]32,108%,100%
O=C1CC2(CCCC2)CC(=O)N1CCCCN1CCN(c2ncccn2)CC1,118%,111%
CN(C)CCCN1c2ccccc2Sc2ccc(Cl)cc21,115%,110%
COc1ccc(Cl)cc1C(=O)NCCc1ccc(S(=O)(=O)NC(=O)NC2CCCCC2)cc1,91.3%,120%
O=C(O)C1=CC(=C(c2ccc(O)c(C(=O)O)c2)c2ccc(O)c(C(=O)O)c2)C=CC1=O,101%,103%
CCN(CC)CCNC(=O)c1ccc(NC(C)=O)cc1,92.5%,109%
O=C(c1ccc(OCCN2CCCCC2)cc1)c1c(-c2ccc(O)cc2)sc2cc(O)ccc12,105%,92%
O=C(O)c1cccnc1Nc1cccc(C(F)(F)F)c1,117%,115%
Nc1ccc(S(=O)(=O)Nc2ccnn2-c2ccccc2)cc1,117%,99.3%

SMILES,activity remaining [1],remaining activity [2]
CN(C)[C@@H]1C(=O)C(C(N)=O)=C(O)[C@@]2(O)C(=O)C3=C(O)c4c(O)ccc(Cl)c4[C@@H](O)[C@H]3C[C@@H]12,97%,92.3%
O=c1[nH]cc(F)c(=O)[nH]1,96.1%,98.4%
CCC1(c2ccccc2)C(=O)NCNC1=O,125%,75.1%
CN(C)CCCN1c2ccccc2CCc2ccccc21,107%,90.4%
O=c1ccc2ccc(O)c(O)c2o1,103%,116%
Nc1ncnc2c1ncn2[C@@H]1O[C@H](CO)[C@@H](O)[C@H]1O,113%,110%
CCn1cc(C(=O)O)c(=O)c2cc3c(cc21)OCO3,109%,95.5%
NC1(C(=O)O)CC1,94.3%,88.1%
Cc1ccc(Cl)c(Nc2ccccc2C(=O)O)c1Cl,93.4%,128%
CC(=O)NCCc1c[nH]c2ccc(O)cc12,113%,106%
O=C(O)c1cc(=O)c2c(Cl)cc(Cl)cc2[nH]1,103%,110%
O=c1c(-c2ccc(O)cc2)coc2cc(O)cc(O)c12,109%,121%
CN/C(=C\[N+](=O)[O-])NCCSCc1ccc(CN(C)C)o1,91.1%,101%
COCCOC(=O)C1=C(C)NC(C)=C(C(=O)OC(C)C)C1c1cccc([N+](=O)[O-])c1 (stereo not given),118%,111%
CN1CCN(C2=Nc3ccccc3Oc3ccc(Cl)cc32)CC1,120%,110%
CN1C(C(=O)Nc2ccccn2)=C(O)c2ccccc2S1(=O)=O,115%,109%
O=C(O)c1cccnc1C(=O)O,89.1%,116%
CN1CCN(CC(=O)N2c3ccccc3C(=O)Nc3cccnc32)CC1,117%,94.6%
CCOC(=O)N1CCC(=C2c3ccc(Cl)cc3CCc3cccnc32)CC1,116%,112%
Cn1cnc2c1c(=O)[nH]c(=O)n2C,126%,97.1%
NC(=O)c1cccc(N)c1,121%,113%
COc1ccc2cc([C@H](C)C(=O)O)ccc2c1,101%,91.4%
CNCCC=C1c2ccccc2CCc2ccccc21,122%,113%
O=c1c(-c2ccc(O)cc2)coc2cc(O)ccc12,118%,99.6%

SMILES,activity remaining [1],remaining activity [2]
CC(=O)Nc1nnc(S(N)(=O)=O)s1,103%,113%
CN(C)C(=O)Oc1cccc([N+](C)(C)C)c1,87.4%,120%
NC(=O)CC[C@H](N)C(=O)O,109%,110%
CN(C)c1nc(N(C)C)nc(N(C)C)n1,118%,120%
NCCCS(=O)(=O)O,104%,111%
CN(C)CCOC(=O)COc1ccc(Cl)cc1,124%,112%
C[N+](C)(C)CCCCCC[N+](C)(C)C,122%,99.1% and 87%
c1ccc2c(CC3=NCCN3)cccc2c1,106%,115%
CNCCC(Oc1ccc(C(F)(F)F)cc1)c1ccccc1 (stereo not given),96.1%,96.6%
NC(N)=NC(N)=Nc1ccccc1,123%,101%
CC(C)COCC(CN(Cc1ccccc1)c1ccccc1)N1CCCC1 (stereo not given),126%,91.4%
O=c1n(CCCN2CCN(c3cccc(Cl)c3)CC2)nc2ccccn12,112%,118%
COc1ccc2[nH]cc(CCNC(C)=O)c2c1,111%,118%
NCCS,117%,110%
COC(=O)[C@H]1[C@H]2C[C@H]3c4[nH]c5ccccc5c4CCN3C[C@H]2CC[C@@H]1O,107%,95.4%
O=C(O)c1ccccc1Nc1ccccc1,106%,108%
CCCNC(C)C(=O)Nc1ccccc1C (stereo not given),82%,96.4%
CCCCS(=N)(=O)CCC(N)C(=O)O (stereo not given),102%,84.7%
NCCS(=O)(=O)O,123%,97.8%
O=C(C1CCCCC1)N1CC(=O)N2CCc3ccccc3C2C1 (stereo not given),123%,104%
CN(C)C(=O)Oc1ccc[n+](C)c1,93.4%,91.3%
O=c1c(O)c(-c2ccc(O)c(O)c2)oc2cc(O)cc(O)c12,99.3%,122%
COc1ccc(C2CNC(=O)C2)cc1OC1CCCC1 (stereo not given),120%,91.4%
CCSC(=N)N,103%,93.6%
